# Experimental data reported in PubChem BioAssay AID2585 (National Center for Advancing Translational Sciences (NCATS), 2010).
# Some of the results follow. Records with an inconclusive call do not appear. Active and inactive are the calls of the source. Calls follow the shape of the dose curve; as a rule, active = well fitted inhibition curve with a large enough effect; inconclusive = small, poorly fitted or top-dose-only effect; inactive = no such curve, though single readings can be large or run the other way.
# Biological target: RecQ-like DNA helicase BLM (Homo sapiens) (UniProt P54132)
# Experiment: qHTS Confirmation Assay for Inhibitors of Bloom's syndrome helicase (BLM); also: nearly all actives have a fitted effect of over 45% in size
# Details: BLM DNA unwinding, fluorescence quenching, biochemical
# From the text: Survival of cells and the faithful propagation of the genome depend on elaborate mechanisms of detecting and repairing DNA damage. Treatment of advanced cancer relies on radiation therapy or chemotherapy, which kill cancer cells by causing extensive DNA damage. It is often found, that cancer cells develop resistance to therapy through enhanced activity of DNA repair functions; this has led to an increased interest in developing drugs that interfere with DNA repair, which could sensitize cancer cells to conventional therapy. This validation qHTS assay pertains to human BLM, which is important in resolving abnormal DNA structures formed during replication or homologous recombination. Shutting down the expression of BLM leads to chromosomal instability and higher radiation sensitivity in cultured cells. The validation assay was a fluorescence quenching based kinetic qHTS for BLM Helicase DNA unwinding. The activity was measured as ATP-dependent separation of a 20-bp DNA duplex extended by 30-nt single-stranded tails (forked duplex). The forked DNA substrate was tagged with rhodamine fluorophore (carboxytetramethyl rhodamine, TAMRA) and BHQ-2 (Black Hole Quencher 2) dark quencher. Strand separation results in an increase in the fluorescence of TAMRA (excitation 525 nm, emission 598 nm). This substrate construct operates in a red-shifted region where very few compound library members have been noted to fluoresce (PubChem AIDs 593 and 594). An additional feature of the assay is the inclusion of 2.5 ug/ml poly (dIdC), to reduce interference by compounds such as DNA intercalators, a major source of false inhibitors. Assay Providers: Ian Hickson, University of Oxford Opher Gileadi, Structural Genomics Consortium, University of Oxford Screening Center PI: Austin, C.P. Screening Center: NIH Chemical Genomics Center [NCGC]
# Three uL of reaction buffer (25 mM Tris-HCl (pH 8.0), 5 mM NaCl, 2 mM MgCl2, 1mM DTT, 0.01% Tween- 20, and 2.5 ug/ml poly(dI-dC), including enzyme (50 nM BLM), were dispensed into a 1536-well Greiner black assay plate via solenoid-valve based nanoliter dispensers. Compounds (23 nl each in columns 5-48) and control (23 nl each in column 2 as dose-response) were transferred via a Kalypsys pintool equipped with a 1536-pin array. The plates were incubated for 15 min at room temperature, and then 1 ul of substrates (200 nM DNA and 2 mM ATP, final concentrations) was added to start the reaction. The plate was transferred into a ViewLux high-throughput CCD imager where the reaction progress was measured in a discontinuous kinetic mode (two reads spaced 2 hours apart, with intermediate room temperature incubation of the covered assay plate) by using standard red-fluorescence optics (excitation filter 525 nm, emission filter 598 nm). Enzyme-free and vehicle (DMSO) controls were included for signal normalization.
# % is scaled to controls: 0 for no effect and ±100 for the full control effect; potency is read from the fitted curve at half-maximal effect.
# Sequence of RecQ-like DNA helicase BLM (Homo sapiens) (P54132 whole entry, looked up): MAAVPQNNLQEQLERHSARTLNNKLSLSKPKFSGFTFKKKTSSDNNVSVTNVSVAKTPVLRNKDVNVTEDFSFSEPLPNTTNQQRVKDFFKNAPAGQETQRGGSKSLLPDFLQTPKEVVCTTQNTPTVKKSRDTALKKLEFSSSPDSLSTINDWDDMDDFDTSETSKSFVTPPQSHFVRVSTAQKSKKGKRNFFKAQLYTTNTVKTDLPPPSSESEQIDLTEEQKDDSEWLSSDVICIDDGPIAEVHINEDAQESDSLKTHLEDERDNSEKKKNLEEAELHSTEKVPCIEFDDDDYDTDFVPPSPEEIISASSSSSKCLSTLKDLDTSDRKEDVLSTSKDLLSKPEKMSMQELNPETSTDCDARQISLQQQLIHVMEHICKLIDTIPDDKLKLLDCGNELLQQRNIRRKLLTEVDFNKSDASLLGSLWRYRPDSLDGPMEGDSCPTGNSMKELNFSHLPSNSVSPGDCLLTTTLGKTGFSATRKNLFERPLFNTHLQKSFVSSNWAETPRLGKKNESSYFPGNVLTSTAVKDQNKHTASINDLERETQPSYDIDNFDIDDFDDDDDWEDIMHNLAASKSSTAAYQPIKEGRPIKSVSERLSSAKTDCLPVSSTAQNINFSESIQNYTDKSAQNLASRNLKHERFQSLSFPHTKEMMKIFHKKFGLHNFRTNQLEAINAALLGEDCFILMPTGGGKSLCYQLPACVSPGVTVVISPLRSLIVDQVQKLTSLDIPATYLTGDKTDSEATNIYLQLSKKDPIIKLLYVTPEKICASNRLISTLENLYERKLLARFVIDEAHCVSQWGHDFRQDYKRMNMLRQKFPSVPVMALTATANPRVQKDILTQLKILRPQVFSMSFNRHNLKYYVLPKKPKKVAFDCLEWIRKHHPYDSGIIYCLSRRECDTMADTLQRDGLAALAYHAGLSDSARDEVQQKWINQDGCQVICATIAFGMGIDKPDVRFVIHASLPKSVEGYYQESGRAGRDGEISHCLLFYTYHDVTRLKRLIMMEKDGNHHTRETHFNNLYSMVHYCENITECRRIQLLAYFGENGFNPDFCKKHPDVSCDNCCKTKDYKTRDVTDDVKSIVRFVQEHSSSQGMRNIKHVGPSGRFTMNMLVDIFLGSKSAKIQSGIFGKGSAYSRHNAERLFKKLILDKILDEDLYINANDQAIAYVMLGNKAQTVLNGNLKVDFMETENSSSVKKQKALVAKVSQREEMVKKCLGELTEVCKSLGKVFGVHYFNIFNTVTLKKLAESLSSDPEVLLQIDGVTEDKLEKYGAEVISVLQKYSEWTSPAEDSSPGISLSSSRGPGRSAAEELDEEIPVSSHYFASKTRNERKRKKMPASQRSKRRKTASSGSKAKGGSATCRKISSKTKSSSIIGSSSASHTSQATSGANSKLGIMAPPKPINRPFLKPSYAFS
SMILES,Potency,"max response, negative = inhibition"
CN(C(=O)COC(=O)c1cc(-c2ccco2)nc2ccccc12)C1CCS(=O)(=O)C1 (configuration not stated),18.2 µM (active),
COc1ccc(-c2nc3c(c(SCC(=O)Nc4ccc(C(=O)O)cc4)n2)Cc2ccccc2O3)cc1,5.13 µM (active),
CC(C)(O)c1ccccc1CC[C@H](SCC1(CC(=O)O)CC1)c1cccc(/C=C/c2ccc3ccc(Cl)cc3n2)c1,54.1 µM (active),
Oc1ccc(N=Cc2sc3ccccc3c2Cl)cc1,,-10.8% (inactive)
CS(=O)(=O)c1ccc2nc(NC(=O)c3ccc(Cl)nc3)sc2c1,,0.0289% (inactive)
Cc1ccc(-c2nc(SCc3ccc(Br)cc3)n3[nH]c(=O)cc3n2)cc1,11.5 µM (active),
C=C1c2cccc(OC)c2O[C@H](C(=O)OCC)[C@@H]1CCCCCC,,-13.8% (inactive)
